From PubChem BioAssay (Tox21)
Several values for one entry are separate records, joined by “and”; a condition that tells them apart may be missing. Identical values can stand only once. More than one record can exist for a structure, and the calls need not agree. Activity calls are given as the source filed them. Where a call stands in place of a potency, no number is given. Unless noted, calls follow the shape of the dose curve; as a rule, active = well fitted curve in the direction sought with a large enough effect in the repeat runs; inconclusive = weak or mixed curves; inactive = no such curve, though single readings can be large; an effect the other way counts as inactive or inconclusive.

Assays:
[1] = qHTS assay to identify small molecule antagonists of the glucocorticoid receptor (GR) signaling pathway - cell viability counter screen (AID 720693); also: nearly all actives have a fitted effect of over 55% in size; also: potency is read from the fitted curve at half-maximal effect
[2] = qHTS assay for identifying genotoxic compounds that show differential cytotoxicity against isogenic chicken DT40 cell lines with known DNA damage response pathways - wild type cell line (AID 743012); also: nearly all actives have a fitted effect of over 60% in size; also: potency is read from the fitted curve at half-maximal effect
How it was run: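 CellTiter-Glo luminescence readout of viability in wild type DT40 cells after 40 h compound exposure at 37 C/5% CO2; 300 cells/well; reagent incubated 30 min at room temperature before reading.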

[3] = qHTS assay for identifying genotoxic compounds that show differential cytotoxicity against isogenic chicken DT40 cell lines with known DNA damage response pathways - Rev3 mutant cell line (AID 743014); also: nearly all actives have a fitted effect of over 55% in size; also: potency is read from the fitted curve at half-maximal effect
[4] = qHTS assay for identifying genotoxic compounds that show differential cytotoxicity against isogenic chicken DT40 cell lines with known DNA damage response pathways - Rad54/Ku70 mutant cell line (AID 743015); also: nearly all actives have a fitted effect of over 60% in size; also: potency is read from the fitted curve at half-maximal effect
[5] = qHTS assay to identify small molecule antagonists of the androgen receptor (AR) signaling pathway - cell viability counter screen (AID 743033; also: nearly all actives have a fitted effect of over 45% in size; also: potency is read from the fitted curve at half-maximal effect)
[6] = qHTS assay to identify small molecule antagonists of the thyroid receptor (TR) signaling pathway - cell viability counter screen (AID 743064); also: nearly all actives have a fitted effect of over 50% in size; also: potency is read from the fitted curve at half-maximal effect
How it was run: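 In-well cytotoxicity read by CellTiter-Fluor (30 min, 37 C) following 23.5 h exposure of GH3 cells bearing a TRE-luciferase sensor. Compounds were added alongside 1 nM (final) T3 to drive TR transactivation.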

[7] = biological target: Estrogen receptor (Homo sapiens) (UniProt P03372); test: qHTS assay to identify small molecule antagonists of the estrogen receptor alpha (ER-alpha) signaling pathway (AID 743069; active = well fitted curve in the direction sought with a large enough effect in the signal ratio in the repeat runs, not every such curve was filed as active; inconclusive = weak or mixed curves, or effect the other way; inactive = no such curve, though single readings can be large or run the other way; the % refers to the signal ratio)
Estrogen receptor (Homo sapiens), sequence (P03372 whole entry, looked up): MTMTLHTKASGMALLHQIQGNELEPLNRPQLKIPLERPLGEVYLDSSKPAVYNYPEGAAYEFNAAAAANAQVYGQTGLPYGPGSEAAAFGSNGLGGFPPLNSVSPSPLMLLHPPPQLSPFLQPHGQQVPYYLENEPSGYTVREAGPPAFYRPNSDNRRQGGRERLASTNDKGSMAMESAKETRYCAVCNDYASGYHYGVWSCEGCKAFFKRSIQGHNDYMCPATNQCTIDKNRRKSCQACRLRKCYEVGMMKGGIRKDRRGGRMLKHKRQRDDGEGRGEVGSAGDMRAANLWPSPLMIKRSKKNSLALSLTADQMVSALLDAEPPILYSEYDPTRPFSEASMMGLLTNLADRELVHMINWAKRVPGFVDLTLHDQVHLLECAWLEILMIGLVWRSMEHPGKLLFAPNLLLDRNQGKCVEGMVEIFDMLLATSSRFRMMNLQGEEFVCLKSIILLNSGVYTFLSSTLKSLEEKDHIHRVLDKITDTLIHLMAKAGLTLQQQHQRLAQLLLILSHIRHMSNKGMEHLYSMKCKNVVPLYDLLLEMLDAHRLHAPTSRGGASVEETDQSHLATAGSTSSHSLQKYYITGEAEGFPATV
How it was run: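 Beta-lactamase FRET fluorescence is read after 2 hr at room temperature with LiveBLAzer B/G substrate. Before that, ER-alpha-bla HEK293 cells sit 4 hr after plating, then receive compound plus 17beta-estradiol and incubate 18 hr at 37C.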

[8] = qHTS assay to identify small molecule antagonists of the estrogen receptor alpha (ER-alpha) signaling pathway - cell viability counter screen (AID 743074; calls by dose curve;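 also: HEK293 cells carrying ER-alpha-UAS-bla reporter stimulated with 17beta-estradiol; nearly all actives have a fitted effect of over 45% in size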; also: potency is read from the fitted curve at half-maximal effect)
[9] = biological target: Estrogen receptor (Homo sapiens) (UniProt P03372); test: qHTS assay to identify small molecule agonists of the estrogen receptor alpha (ER-alpha) signaling pathway (AID 743075; calls by dose curve;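 also: HEK293 GripTite cells with ER-alpha and UAS-driven beta-lactamase reporter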; also: potency is read from the fitted curve at half-maximal effect)
[10] = biological target: Estrogen receptor (Homo sapiens) (UniProt P03372); test: qHTS assay to identify small molecule agonists of the estrogen receptor alpha (ER-alpha) signaling pathway using the BG1 cell line (AID 743079); conditions: BG1Luc4E2 cells, ERE-luciferase agonist, 22 h; activation: at 70.3 µM (top of the series); also: nearly all actives have a fitted effect of over 20% in size; also: potency is read from the fitted curve at half-maximal effect
[11] = qHTS assay to identify small molecule antagonists of the estrogen receptor alpha (ER-alpha) signaling pathway using the BG1 cell line (AID 743080; calls by dose curve;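 also: BG1 cells stimulated with 17beta-estradiol alongside compound; nearly all actives have a fitted effect of over 25% in size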; also: potency is read from the fitted curve at half-maximal effect); conditions: BG1Luc4E2 ERE-luciferase antagonist mode, luminescence; activity change, negative = inhibition: at 70.3 µM (top of the series)
How it was run: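 Quantitative HTS on the Tox21 10K library: BG1 cells with endogenous ER-alpha and ERE-luciferase reporter, 17beta-estradiol stimulation, 21.5 h compound exposure, luminescence endpoint with parallel fluorescence cytotoxicity counter-read.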

[12] = qHTS assay to identify small molecule antagonists of the estrogen receptor alpha (ER-alpha) signaling pathway using the BG1 cell line - cell viability counter screen (AID 743081);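 also: compound given together with 17beta-estradiol as the ER stimulus; nearly all actives have a fitted effect of over 45% in size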; also: potency is read from the fitted curve at half-maximal effect
Aromatase (Homo sapiens) = Aromatase (Homo sapiens) (UniProt P11511); test: qHTS assay to identify aromatase inhibitors (AID 743083); also: nearly all actives have a fitted effect of over 55% in size; also: potency is read from the fitted curve at half-maximal effect
Aromatase (Homo sapiens), sequence (P11511 whole entry, looked up): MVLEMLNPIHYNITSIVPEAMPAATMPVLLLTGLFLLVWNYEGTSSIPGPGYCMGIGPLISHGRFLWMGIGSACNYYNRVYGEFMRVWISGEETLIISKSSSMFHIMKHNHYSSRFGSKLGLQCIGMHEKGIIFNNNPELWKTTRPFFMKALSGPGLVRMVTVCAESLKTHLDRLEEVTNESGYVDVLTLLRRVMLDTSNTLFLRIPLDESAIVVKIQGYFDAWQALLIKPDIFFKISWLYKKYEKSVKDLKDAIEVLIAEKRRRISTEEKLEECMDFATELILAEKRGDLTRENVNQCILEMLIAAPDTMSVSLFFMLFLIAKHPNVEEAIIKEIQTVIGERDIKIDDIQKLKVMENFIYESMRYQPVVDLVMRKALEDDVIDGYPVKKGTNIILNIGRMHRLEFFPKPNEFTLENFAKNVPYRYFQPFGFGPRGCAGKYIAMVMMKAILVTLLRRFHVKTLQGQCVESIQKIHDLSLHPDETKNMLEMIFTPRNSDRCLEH

[13] = biological target: Androgen receptor (Homo sapiens) (UniProt P10275); test: qHTS assay to identify small molecule antagonists of the androgen receptor (AR) signaling pathway (AID 743035; active = well fitted inhibition curve with a large enough effect in the signal ratio in the repeat runs, not every such curve was filed as active; inconclusive = weak or mixed curves, or effect the other way; inactive = no such curve, though single readings can be large or run the other way; the % refers to the signal ratio; also: potency is read from the fitted curve at half-maximal effect)
Androgen receptor (Homo sapiens), sequence (P10275 whole entry, looked up): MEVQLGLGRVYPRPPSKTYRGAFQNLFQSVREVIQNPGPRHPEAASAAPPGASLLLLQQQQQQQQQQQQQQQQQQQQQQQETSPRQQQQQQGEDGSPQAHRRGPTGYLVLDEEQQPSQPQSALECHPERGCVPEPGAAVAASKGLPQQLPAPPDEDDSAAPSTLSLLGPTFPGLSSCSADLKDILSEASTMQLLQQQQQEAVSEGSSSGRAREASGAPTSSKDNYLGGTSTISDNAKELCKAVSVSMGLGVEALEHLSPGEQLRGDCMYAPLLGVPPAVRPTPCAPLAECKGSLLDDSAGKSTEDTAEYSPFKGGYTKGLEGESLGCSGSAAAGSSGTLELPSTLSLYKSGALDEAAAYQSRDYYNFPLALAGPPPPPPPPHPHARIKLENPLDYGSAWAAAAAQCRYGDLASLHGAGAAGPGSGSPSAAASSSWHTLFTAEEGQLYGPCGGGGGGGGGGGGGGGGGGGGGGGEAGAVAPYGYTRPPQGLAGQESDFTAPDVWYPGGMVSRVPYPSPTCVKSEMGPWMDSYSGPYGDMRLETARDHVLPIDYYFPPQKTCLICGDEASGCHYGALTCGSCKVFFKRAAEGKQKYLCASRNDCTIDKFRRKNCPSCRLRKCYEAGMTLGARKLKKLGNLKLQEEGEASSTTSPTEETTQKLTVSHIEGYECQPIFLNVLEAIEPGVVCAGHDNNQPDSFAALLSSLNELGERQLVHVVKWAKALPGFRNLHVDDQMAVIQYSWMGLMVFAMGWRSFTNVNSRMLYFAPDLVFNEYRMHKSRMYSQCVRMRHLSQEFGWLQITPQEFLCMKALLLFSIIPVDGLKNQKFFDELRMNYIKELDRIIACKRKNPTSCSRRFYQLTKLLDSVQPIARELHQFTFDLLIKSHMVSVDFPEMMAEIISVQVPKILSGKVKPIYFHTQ
How it was run: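 AR-bla HEK293 reporter cells; 4 h settle at 37C/5% CO2; compound + R1881 agonist, 16 h at 37C; LiveBLAzer B/G FRET substrate 2 h RT; fluorescence intensity read. qHTS format.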

[14] = biological target: Androgen receptor (Homo sapiens) (UniProt P10275); test: qHTS assay to identify small molecule agonists of the androgen receptor (AR) signaling pathway using the MDA cell line (AID 743040; also: nearly all actives have a fitted effect of over 20% in size; also: potency is read from the fitted curve at half-maximal effect)
How it was run: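 Luciferase read-out, ONE-Glo, 30 min RT. Cells: MDA-kb2 AR-luc, MMTV promoter with AR and GR response elements. Compound exposure 16 h, 37C, 0% CO2, after 5 h pre-incubation. qHTS agonist mode.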

[15] = qHTS assay to identify small molecule antagonists of the androgen receptor (AR) signaling pathway using the MDA cell line - cell viability counter screen (AID 743041; also: nearly all actives have a fitted effect of over 45% in size; also: potency is read from the fitted curve at half-maximal effect)
How it was run: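 Cytotoxicity counter screen: MDA-kb2 AR-luc cells, compound + R1881, 16 h, 37C, 0% CO2; CellTiter-Fluor added at 15.5 h, fluorescence read after 30 min.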

[16] = biological target: Androgen receptor (Homo sapiens) (UniProt P10275); test: qHTS assay to identify small molecule antagonists of the androgen receptor (AR) signaling pathway using the MDA cell line (AID 743042; also: nearly all actives have a fitted effect of over 55% in size; also: potency is read from the fitted curve at half-maximal effect)
How it was run: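 MDA-kb2 breast carcinoma cells carrying MMTV-luciferase (AR/GR responsive) were co-treated with compounds and the agonist R1881 for 16 h at 37C. Inhibition read as ONE-Glo luminescence; CellTiter-Fluor fluorescence measured in parallel for cytotoxicity.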

[17] = qHTS assay to identify small molecule antagonists of the thyroid receptor (TR) signaling pathway (AID 743065); also: nearly all actives have a fitted effect of over 55% in size; also: potency is read from the fitted curve at half-maximal effect
How it was run: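 GH3.TRE-Luc rat pituitary cells (two TREs driving luciferase) were dosed with compound, then stimulated with 1 nM T3 (final) for 23.5 h at 37 C. ONE-Glo luminescence was the read-out, with CellTiter-Fluor fluorescence as the cytotoxicity counter-screen.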

[18] = system: thyroid hormone receptor (rat, GH3 cells); test: qHTS assay to identify small molecule agonists of the thyroid receptor (TR) signaling pathway (AID 743066; calls by dose curve)
[19] = biological target: Androgen receptor (Homo sapiens) (UniProt P10275); test: qHTS assay to identify small molecule agonists of the androgen receptor (AR) signaling pathway (AID 743036; active = well fitted activation curve with a large enough effect in the signal ratio in the repeat runs, with a control signal flat, not every such curve was filed as active; inconclusive = weak or mixed curves, or effect the other way; inactive = no such curve, though single readings can be large or run the other way; the % refers to the signal ratio)
How it was run: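 Activation was read as beta-lactamase FRET signal from LiveBLAzer B/G substrate, added for 2 h at room temperature. Before that, GeneBLAzer AR-UAS-bla GripTite (HEK293) cells had 16 h compound exposure at 37C.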

| SMILES | Potency [1] | Potency [2] | Potency [3] | Potency [4] | Potency [5] | Potency [6] | Potency [7] | Potency [8] | Potency [9] | Potency [10] | Potency [11] | Potency [12] | Potency (Aromatase (Homo sapiens)) | Potency [13] | Potency [14] | Potency [15] | Potency [16] | Potency [17] | Potency [18] | outcome [19] |
| --- | --- | --- | --- | --- | --- | --- | --- | --- | --- | --- | --- | --- | --- | --- | --- | --- | --- | --- | --- | --- |
| CO[C@H]1C=CO[C@@]2(C)Oc3c(C)c(O)c4c(O)c(cc(O)c4c3C2=O)NC(=O)/C(C)=C\C=C/[C@H](C)[C@H](O)[C@@H](C)[C@@H](O)[C@@H](C)[C@H](OC(C)=O)[C@@H]1C | inactive | inactive and 13.8 µM (active) | inactive and 6.91 µM (active) | inactive and 12.3 µM (active) | inactive and 49.3 µM (active) | 48.9 µM (active) | inactive | inactive | inactive | inactive | inactive | inactive and 34.6 µM (active) | inactive and 21.8 µM (active) | – | – | – | – | – | – | – |
| CCCCCCOc1ccc(O)cc1 | inactive | 6.11 µM (active) | 5.45 µM (active) | 7.7 µM (active) | – | – | – | – | inactive | 8.63 µM (active) | – | inactive | – | 24.5 µM (active) | inactive | inactive | inactive | 6.86 µM (active) | inactive | – |
| CC=O | 25.7 µM (active) | 0.0717 µM (active) | 0.057 µM (active) | 0.0717 µM (active) | 22.9 µM (active) | – | – | 57.5 µM (active) | – | – | 1.61 µM (active) | 32 µM (active) | 5.08 µM (active) | – | – | 63.9 µM (active) | – | 1.28 µM (active) | – | – |
| CNC(=S)NN | inactive | 7.7 µM (active) | 7.7 µM (active) | 7.7 µM (active) | 3.89 µM (active) | – | – | inactive | inactive | – | – | inactive | 61.1 µM (active) | – | – | 48.6 µM (active) | – | 61.1 µM (active) | inactive | – |
| Clc1ccc(C(c2ccccc2Cl)C(Cl)Cl)cc1 (stereo unspecified) | inactive | 23.7 µM (active) | 29.8 µM (active) and 48.6 µM (active) | 26.6 µM (active) and 43.3 µM (active) | inactive | – | – | inactive | – | – | – | inactive | inactive | – | – | inactive | – | – | inactive | – |
| CC(C)(c1cc(Br)c(OCCO)c(Br)c1)c1cc(Br)c(OCCO)c(Br)c1 | 38 µM (active) | 7.52 µM (active) | 13.4 µM (active) | 16.8 µM (active) | – | – | – | – | inactive | – | – | – | – | 17 µM (active) | inactive | – | 42.3 µM (active) | 9.47 µM (active) | inactive | inactive |
| [O]=[Zr] | inactive | inactive | inactive | inactive | inactive | inactive | – | inactive | – | – | – | inactive | inactive | – | – | inactive | – | – | inactive | – |
| CCCCCCCCCCCCCCCC | inactive | inactive | inactive | inactive | inactive | – | inactive | inactive | inactive | – | inactive | inactive | inactive | – | – | inactive | – | inactive | inactive | – |
| O=Nc1ccc(NO)cc1 | inactive | inactive | inactive | inactive | inactive | – | inactive | inactive | inactive | inactive | inactive | inactive | inactive | – | – | inactive | – | inactive | inactive | – |
| Oc1ccc(-c2ccccc2)c(Cl)c1 | inactive | inactive | 30.6 µM (active) | 30.6 µM (active) | – | – | – | inactive | 61.6 µM [inconclusive] (active) | 54.5 µM (active) | inactive | inactive | inactive | – | 68.6 µM (active) | inactive | inactive | – | inactive | inactive |
| NCCCCCCNCCCCCCN | inactive | 7.57 µM (active) | 6.75 µM (active) | 5.36 µM (active) | inactive | inactive | inactive | inactive | inactive | inactive | inactive | inactive | inactive | – | – | inactive | – | – | inactive | – |
| Cc1cc(Nc2ccc(O)cc2)ccc1N | inactive | 15.3 µM (active) | 13.6 µM (active) | 13.6 µM (active) | inactive | 12.1 µM (active) | – | inactive | – | – | – | 54.2 µM (active) | 27.2 µM (active) | – | – | – | – | 7.66 µM (active) | inactive | – |
| Clc1ccccc1CN1CCc2sccc2C1 | inactive | 23.7 µM (active) | 21.1 µM (active) | 26.6 µM (active) | inactive | – | – | inactive | – | – | – | inactive | inactive | – | – | inactive | – | – | inactive | – |
| S=P(N1CC1)(N1CC1)N1CC1 | inactive | 21.1 µM (active) | 944 nM (active) and 319 nM (active) | 26.6 µM (active) and 11.4 µM (active) | inactive | inactive | inactive | inactive | inactive | inactive | inactive | inactive | inactive | – | – | inactive | – | – | inactive | – |
